The list is not random: actives were taken first. Their share in the collection is about 9.3%.
ELG1 repair inh = qHTS screen for small molecules that inhibit ELG1-dependent DNA repair in human embryonic kidney (HEK293T) cells expressing luciferase-tagged ELG1 | HEK293T ELG1-luciferase reporter, luminescence, 16 h; DNA damage induced by 5-fluorouridine | Potency, µM (titrated, usually from 46.1 µM), most hits filed as inhibitors | hit rate 2.3% among 330,000 | AID 504467, 2011; also: nearly all actives have a fitted effect of over 55% in size
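DMSO vehicle served as the neutral condition. Each well held 2,000 cells given 5-fluorouridine plus compound; after 16 hr at 37 °C/5% CO2, ONE-Glo was added and luciferase measured 30 min later.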
SMN2 splice enh = qHTS Assay for Enhancers of SMN2 Splice Variant Expression | HEK293 SMN2-luciferase splicing reporter, luminescence, 30-36 h | Potency, µM (titrated, usually from 46.1 µM), usual class: activators | hit rate 2.8% among 210,000; also: nearly all actives have a fitted effect of over 55% in size
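qHTS luciferase splicing reporter: luminescence rises when SMN2 exon 7 is included in transfected HEK293 cells. Compound exposure lasted 30-36 h at 37C, with 4.5 mM final sodium butyrate as control, followed by a ONE-Glo read.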
FLuc counter = qHTS profiling assay for firefly luciferase inhibitor/activator using purifed enzyme and Km concentrations of substrates (counterscreen for miR-21 project); Luciferin 4-monooxygenase (Photinus pyralis), P08659; purified FLuc, Km substrates, luminescence inhibition; Potency, µM (top dose mostly 57.5 µM), actives largely listed as inhibitors; hit rate 6.9% among 360,000; AID 588342, 2011; also: nearly all actives have a fitted effect of over 55% in size
Target sequence (P08659 whole entry, looked up): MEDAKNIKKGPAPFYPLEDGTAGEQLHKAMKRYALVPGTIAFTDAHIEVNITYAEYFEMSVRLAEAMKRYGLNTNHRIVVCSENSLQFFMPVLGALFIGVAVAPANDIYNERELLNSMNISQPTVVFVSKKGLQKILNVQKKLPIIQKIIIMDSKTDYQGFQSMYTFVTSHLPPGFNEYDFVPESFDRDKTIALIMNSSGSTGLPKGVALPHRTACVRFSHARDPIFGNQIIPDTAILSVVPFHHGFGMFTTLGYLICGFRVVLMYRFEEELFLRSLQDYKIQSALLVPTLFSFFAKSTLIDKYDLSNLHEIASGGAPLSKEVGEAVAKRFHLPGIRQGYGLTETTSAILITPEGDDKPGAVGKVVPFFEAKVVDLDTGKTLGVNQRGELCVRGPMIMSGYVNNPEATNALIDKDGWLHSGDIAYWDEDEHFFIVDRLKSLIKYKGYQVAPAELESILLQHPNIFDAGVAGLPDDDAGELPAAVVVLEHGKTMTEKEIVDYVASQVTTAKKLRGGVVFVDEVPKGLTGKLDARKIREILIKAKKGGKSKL
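Biochemical qHTS of compounds, final roughly 60 µM downward over six points, against 10 nM purified firefly luciferase using Km concentrations of substrates (10 uM D-luciferin, 10 uM ATP) in Tris acetate pH 7.5 buffer; luminescence output.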
NPC1 promoter act = qHTS Assay for NPC1 Promoter Activators; Huh7 NPC1 promoter luciferase reporter, 24 h; Potency, µM (titrated, usually from 9.22 µM), most hits filed as activators; hit rate 2.4% among 320,000; AID 485313, 2010; also: nearly all actives have a fitted effect of over 60% in size
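Huh7 cells stably carrying NPC1 promoter–luciferase, plated in Opti-MEM with 10% FBS for 2 h, were exposed to compound in DMSO for 24 h at 37 °C; luciferase reagent was added for 10 min and luminescence read.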
ELG1 genotox = qHTS screen for small molecules that induce genotoxicity in human embryonic kidney (HEK293T) cells expressing luciferase-tagged ELG1 | HEK293T ELG1-luciferase reporter, luminescence, 16 h | hit rate 1.3% among 330,000 | AID 504466, 2011 | Potency, µM (series often up to 46 µM), actives largely listed as activators; also: nearly all actives have a fitted effect of over 60% in size
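Cells (2,000/well) expressing the ELG1-luciferase fusion are dosed by pin tool and kept 16 hr at 37 °C, 5% CO2. Signal comes from ONE-Glo luciferase reagent after 30 min at room temperature.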
Rab9 prom act = qHTS Assay for Rab9 Promoter Activators; AID 485297, 2010; Potency, µM (top dose mostly 9.22 µM), actives largely listed as activators; hit rate 2.8% among 320,000; Huh7 Rab9 promoter-luciferase reporter, luminescence, 24 h; also: nearly all actives have a fitted effect of over 60% in size
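Measured in stably transfected Huh7 cells bearing a Rab9 promoter–luciferase construct: 24 h compound treatment at 37 °C, followed by luminescence detection.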
Large screens that a line does not name were inactive. Calls follow the shape of the dose curve; as a rule, active = well fitted curve in the direction sought with a large enough effect; inconclusive = small, poorly fitted or top-dose-only effect, or another doubt; inactive = no such curve, though single readings can be large; an effect the other way counts as inactive or inconclusive.

CCn1cc(C(=O)NCc2ccncc2)c(=O)c2cc(F)c(N3CCN(C(=O)c4ccco4)CC3)cc21	ELG1 repair inh inconclusive (no result: SMN2 splice enh)
O=C(OCC(=O)c1ccc[nH]1)c1ccc(S(=O)(=O)N2CCCCCC2)cc1	none
CCn1cc(C(=O)NCc2ccc3c(c2)OCO3)c(=O)c2cc(F)c(N3CCN(C(=O)c4ccco4)CC3)cc21	ELG1 repair inh 9.2µM
O=C(OCCOc1ccccc1)c1n[nH]c2ccccc12	ELG1 repair inh inconclusive, FLuc counter 6µM, NPC1 promoter act 3.5µM, ELG1 genotox inconclusive, Rab9 prom act 2.2µM (no result: SMN2 splice enh)
O=C1CC(c2ccc3c(c2)OCO3)Sc2nc3ccccc3n21 (stereo unspecified)	ELG1 repair inh inconclusive, SMN2 splice enh inconclusive, FLuc counter 1.5µM, NPC1 promoter act 4µM, ELG1 genotox inconclusive
COC(=O)Cc1c(C)c2ccc(OCC(C)=O)c(C)c2oc1=O	ELG1 repair inh inconclusive, SMN2 splice enh 13µM, FLuc counter inconclusive, NPC1 promoter act inconclusive, ELG1 genotox 9.2µM, Rab9 prom act inconclusive
Cc1cccc(Nc2c([N+](=O)[O-])c(=O)n(C)c3ccccc23)c1	FLuc counter 21.3µM
CCc1ccc(Nc2oc(C)cc(=O)c2C(C)=O)cc1	ELG1 repair inh inconclusive, FLuc counter 19µM
Nc1ccc(C(=O)NC2CCSc3ccccc32)cc1[N+](=O)[O-] (stereo unspecified)	ELG1 repair inh inconclusive, FLuc counter inconclusive (no result: SMN2 splice enh)
Cc1ccc(Nc2nc(N)nc(CSC(=S)N3CCOCC3)n2)cc1	ELG1 repair inh inconclusive, SMN2 splice enh inconclusive, FLuc counter 15.1µM, NPC1 promoter act 2.82µM, ELG1 genotox inconclusive, Rab9 prom act inconclusive
CCNC(=S)NNC(=O)c1cc(-c2cccc(OCC)c2)nc2ccccc12	ELG1 repair inh inconclusive, FLuc counter 1.35µM, ELG1 genotox inconclusive
CC(/C=N/NC(=O)c1ccco1)=C\c1ccccc1	ELG1 repair inh inconclusive, SMN2 splice enh 2.5µM, FLuc counter 2.4µM, NPC1 promoter act 0.56µM, ELG1 genotox 2.3µM, Rab9 prom act 0.35µM
CCOC(=O)C1CCN(C(=O)/C=C/c2ccccc2OC)CC1	none
COc1ccccc1Nc1nc(C)cs1	ELG1 repair inh inconclusive, SMN2 splice enh inconclusive, FLuc counter 27µM
N#C/C(=C\c1ccc(Cl)cc1)c1nc2ccccc2[nH]1	none (no result: ELG1 repair inh, NPC1 promoter act, ELG1 genotox, Rab9 prom act)
O=C(NC(=S)N1CCN(c2ccc([N+](=O)[O-])cc2)CC1)c1ccco1	FLuc counter inconclusive
COc1ccc(/C=N/NC(=O)c2ccc(O)cc2O)cc1CSc1ccccn1	ELG1 repair inh inconclusive, FLuc counter 27µM
O=C(O)CCCCCNc1nc2ncn(Cc3ccccc3)c2c(=O)[nH]1	SMN2 splice enh inconclusive
O=C1OC(C(=O)Nc2ccccc2)Cc2ccccc21 (stereo unspecified)	ELG1 repair inh inconclusive, FLuc counter 16.9µM, Rab9 prom act inconclusive
O=C(NCCc1ccc(Cl)cc1)C1CCC(CNc2nc(=S)[nH]c3ccccc23)CC1 (stereo unspecified)	ELG1 repair inh inconclusive, ELG1 genotox inconclusive
COc1cc2c(C#N)c(N3CCOCC3)nc(N)c2c(N)n1	FLuc counter inconclusive
O=C(CSc1ncn[nH]1)Nc1ccc(OCc2ccccc2)cc1	ELG1 repair inh inconclusive, SMN2 splice enh inconclusive, FLuc counter 17µM, ELG1 genotox inconclusive, Rab9 prom act inconclusive
O=C(N/N=C/c1cccnc1)c1cc(-c2ccccc2Cl)nc2ccccc12	none (no result: SMN2 splice enh)
CCCCOc1ccc(-c2cc(C(=O)NNC(=S)NCC)c3ccccc3n2)cc1	ELG1 repair inh inconclusive, SMN2 splice enh 3.16µM, FLuc counter 0.0757µM, NPC1 promoter act inconclusive, ELG1 genotox inconclusive, Rab9 prom act inconclusive
O=C(/C=C/c1cccc([N+](=O)[O-])c1)NCc1ccc2c(c1)OCO2	none
Cc1ccc2cc(C#N)c(N3CCCN(C(=O)C4CCCO4)CC3)nc2c1 (stereo unspecified)	none
Cc1occc1C(=O)Nc1ccc(S(N)(=O)=O)cc1	FLuc counter inconclusive
Cc1cc(C)n(-c2nc3c(c(=O)n(C)c(=O)n3C)n2CCO)n1	none
CCOc1cc(C(=S)N2CCCCC2)ccc1OCC(=O)NCc1ccccc1	FLuc counter 17µM
CCOc1ccc2nc(Cl)sc2c1	none

Source: PubChem BioAssay (National Center for Advancing Translational Sciences (NCATS))
